Results from PubChem BioAssay AID1159580 (chemical genetic matrix, 2015).
Hit rate of the full screen: of about 5,500 compounds, about 2,000 (36%) were called active. Another 18% or so got no clear call; they are omitted. Some of the results follow. A number with no mark means an inactive call. Cut-off read from the data, not from the text of the source: active = normalized growth mostly below about 0.91 (no sharp cut-off); inconclusive = no clear call, values can overlap the other calls; inactive = mostly above about 0.92.

Assay: chemical genetic growth profiling, strain panel (AID 1159580);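 note: tested at 20 µM; growth read once vehicle control cultures reached saturation at 30 °C; 1 = growth at the plate median or of vehicle wells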
Details: S. cerevisiae deletion strains, growth OD

CC1(C)C=Cc2c(cc3occ(-c4ccc5c(c4)OCO5)c(=O)c3c2O)O1
normalized growth (locus YAL013W, strain DEP1, stronger effect = lower value): 0.996
normalized growth (locus YAL021C, strain ccr4, stronger effect = lower value): 0.931
normalized growth (locus YAL026C, strain drs2, stronger effect = lower value): 0.995
normalized growth (locus YAL030W, strain snc1, stronger effect = lower value): 0.938
normalized growth (locus YBL061C, strain skt5, stronger effect = lower value): 0.839 (active)
normalized growth (locus YBR009C, strain hhf1, stronger effect = lower value): 0.982
normalized growth (locus YBR021W, strain FUR4, stronger effect = lower value): 1
normalized growth (locus YBR023C, strain chs3, stronger effect = lower value): 0.884 (active)
normalized growth (locus YBR171W, strain sec66, stronger effect = lower value): 0.998
normalized growth (locus YBR229C, strain ROT2, stronger effect = lower value): 1.01
normalized growth (locus YBR231C, strain swc5, stronger effect = lower value): 0.864 (active)
normalized growth (locus YBR279W, strain paf1, stronger effect = lower value): 0.988
normalized growth (locus YCL011C, strain gbp2, stronger effect = lower value): 0.897 (active)
normalized growth (locus YCL016C, strain dcc1, stronger effect = lower value): 0.994
normalized growth (locus YCL029C, strain bik1, stronger effect = lower value): 1
normalized growth (locus YCL061C, strain MRC1, stronger effect = lower value): 0.977
normalized growth (locus YCL069W, strain vba3, stronger effect = lower value): 0.971
normalized growth (locus YCR088W, strain abp1, stronger effect = lower value): 0.995
normalized growth (locus YDL005C, strain med2, stronger effect = lower value): 0.998
normalized growth (locus YDL035C, strain GPR1, stronger effect = lower value): 0.908
normalized growth (locus YDL040C, strain nat1, stronger effect = lower value): 0.991
normalized growth (locus YDL074C, strain BRE1, stronger effect = lower value): 1.01
normalized growth (locus YDL101C, strain DUN1, stronger effect = lower value): 1.01
normalized growth (locus YDL134C, strain PPH21, stronger effect = lower value): 0.923
normalized growth (locus YDL185W, strain tfp1, stronger effect = lower value): 1
normalized growth (locus YDL192W, strain arf1, stronger effect = lower value): 0.956
normalized growth (locus YDR001C, strain nth1, stronger effect = lower value): 0.998
normalized growth (locus YDR069C, strain doa4, stronger effect = lower value): 0.811 (active)
normalized growth (locus YDR101C, strain arx1, stronger effect = lower value): 0.983
normalized growth (locus YDR137W, strain rgp1, stronger effect = lower value): 1.04
normalized growth (locus YDR159W, strain sac3, stronger effect = lower value): 1
normalized growth (locus YDR162C, strain NBP2, stronger effect = lower value): 0.976
normalized growth (locus YDR195W, strain ref2): 1.01
normalized growth (locus YDR297W, strain sur2, stronger effect = lower value): 0.91 (active)
normalized growth (locus YDR318W, strain mcm21, stronger effect = lower value): 0.97
normalized growth (locus YDR334W, strain swr1, stronger effect = lower value): 0.95
normalized growth (locus YDR335W, strain msn5, stronger effect = lower value): 0.978
normalized growth (locus YDR388W, stronger effect = lower value): 0.993
normalized growth (locus YDR392W, strain spt3, stronger effect = lower value): 0.873
normalized growth (locus YDR502C, strain sam2, stronger effect = lower value): 0.989
normalized growth (locus YEL003W, strain gim4, stronger effect = lower value): 0.932
normalized growth (locus YEL037C, strain rad23, stronger effect = lower value): 0.977
normalized growth (locus YEL061C, strain CIN8 (second series), stronger effect = lower value): 0.98
normalized growth (locus YEL061C, strain CIN8, stronger effect = lower value): 0.981
normalized growth (locus YER015W, strain faa2, stronger effect = lower value): 0.841 (active)
normalized growth (locus YER016W, strain bim1, stronger effect = lower value): 0.988
normalized growth (locus YER110C, stronger effect = lower value): 1.04
normalized growth (locus YER111C, strain swi4, stronger effect = lower value): 0.98
normalized growth (locus YER155C, strain BEM2 (second series), stronger effect = lower value): 0.947
normalized growth (locus YER155C, strain BEM2, stronger effect = lower value): 1.02
normalized growth (locus YER167W, strain BCK2, stronger effect = lower value): 0.967
normalized growth (locus YFR010W, strain ubp6, stronger effect = lower value): 0.91
normalized growth (locus YGL078C, strain dbp3, stronger effect = lower value): 1.02
normalized growth (locus YGL086W, strain mad1, stronger effect = lower value): 0.922 (active)
normalized growth (locus YGL167C, strain pmr1, stronger effect = lower value): 1.01
normalized growth (locus YGL173C, strain kem1, stronger effect = lower value): 0.817 (active)
normalized growth (locus YGL227W, strain vid30, stronger effect = lower value): 1.01
normalized growth (locus YGL240W, strain doc1, stronger effect = lower value): 1.02
normalized growth (locus YGL248W, strain PDE1, stronger effect = lower value): 0.883 (active)
normalized growth (locus YGL253W, strain hxk2, stronger effect = lower value): 0.894 (active)
normalized growth (locus YGR078C, strain PAC10, stronger effect = lower value): 0.98
normalized growth (locus YGR135W, strain pre9, stronger effect = lower value): 0.964
normalized growth (locus YGR252W, strain gcn5, stronger effect = lower value): 1.02
normalized growth (locus YHR013C, strain ard1, stronger effect = lower value): 0.982
normalized growth (locus YHR027C, strain rpn1, stronger effect = lower value): 0.749 (active)
normalized growth (locus YHR030C, strain SLT2, stronger effect = lower value): 0.945
normalized growth (locus YHR079C, strain IRE1 (second series), stronger effect = lower value): 1.02
normalized growth (locus YHR094C, strain hxt1, stronger effect = lower value): 1.03
normalized growth (locus YHR129C, strain ARP1, stronger effect = lower value): 0.94
normalized growth (locus YHR142W, strain chs7, stronger effect = lower value): 0.936
normalized growth (locus YHR200W, strain rpn10, stronger effect = lower value): 0.968
normalized growth (locus YIL066C, strain RNR3, stronger effect = lower value): 0.921
normalized growth (locus YIL073C, strain SPO22, stronger effect = lower value): 0.886
normalized growth (locus YIL125W, strain kgd1, stronger effect = lower value): 1.03
normalized growth (locus YIR030C, strain dcg1, stronger effect = lower value): 1.01
normalized growth (locus YJL092W, strain hpr5, stronger effect = lower value): 0.983
normalized growth (locus YJL095W, strain BCK1 (second series), stronger effect = lower value): 0.918 (active)
normalized growth (locus YJL095W, strain BCK1, stronger effect = lower value): 0.927
normalized growth (locus YJL115W, strain asf1, stronger effect = lower value): 1.01
normalized growth (locus YJL129C, strain trk1, stronger effect = lower value): 1.01
normalized growth (locus YJL134W, strain LCB3, stronger effect = lower value): 0.998
normalized growth (locus YJL154C, strain vps35, stronger effect = lower value): 0.997
